# From the supplement of paper PMC8728848
# Only a selection was taken, and the strongest signals are over-represented in it overall.
# B1: AT5G17240(42) (Arabidopsis thaliana), Q6NQJ8 (protein)
# chain: MDLEHQTMETFLRWAAEIGISDSIDSSRFRDSCLGHSLSVSDFPDAGGRGLGAARELKKGELVLKVPRKALMTTESIIAKDLKLSDAVNLHNSLSSTQILSVCLLYEMSKEKKSFWYPYLFHIPRDYDLLATFGNFEKQALQVEDAVWATEKATAKCQSEWKEAGSLMKELELKPKFRSFQAWLWASATISSRTLHVPWDSAGCLCPVGDLFNYDAPGDYSNTPQGPESANNVEEAGLVVETHSERLTDGGFEEDVNAYCLYARRNYQLGEQVLLCYGTYTNLELLEHYGFMLEENSNDKVFIPLETSLFSLASSWPKDSLYIHQDGKLSFALISTLRLWLIPQSQRDKSVMRLVYAGSQISVKNEILVMKWMSEKCGSVLRDLPTSVTEDTVLLHNIDKLQDPELRLEQKETEAFGSEVRAFLDANCLWDVTVLSGKPIEFSRKTSRMLSKWRWSVQWRLSYKRTLADCISYCNEKMNNLLGTQDRLRDL
# Assays:
# Assay in all cases: glycan array binding signal (z-score within array); higher = stronger binding
# Settings in all cases: glycan notation: IUPAC condensed, linker removed
# [1] = target: Fuc(a1-2)Gal(b1-3)GalNAc(a1-3)[Fuc(a1-2)]Gal(b1-4)Glc
# Procedure, shortened: (§1)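 The Consortium for Functional Glycomics database supplied 3228 glycan arrays, of which those lacking an available protein sequence were dropped. The binding signal, a within-array Z-score, was averaged across arrays of the same protein sequence and across linkers. Negative scores can be read as non-binding.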
# [2] = target: Fuc(a1-2)Gal(b1-4)[Fuc(a1-3)]GlcNAc(b1-3)Gal(b1-4)[Fuc(a1-3)]GlcNAc
# Procedure, shortened: as §1
# [3] = target: Fuc(a1-2)Gal(b1-4)[Fuc(a1-3)]GlcNAc(b1-3)[Neu5Ac(a2-6)Gal(b1-4)GlcNAc(b1-6)]Gal(b1-4)Glc
# Procedure, shortened: as §1
# [4] = target: Fuc(a1-2)[Gal(a1-3)]Gal(b1-4)GlcNAc(b1-6)GalNAc
# Procedure, shortened: as §1
# [5] = target: Fuc(a1-2)[GalNAc(a1-3)]Gal(b1-3)GalNAc(a1-3)[Fuc(a1-2)]Gal(b1-4)GlcNAc
# Procedure, shortened: as §1
# [6] = target: Fuc(a1-2)[GalNAc(a1-3)]Gal(b1-4)[Fuc(a1-3)]GlcNAc(b1-3)GalNAc
# Procedure, shortened: as §1
# [7] = target: Fuc(a1-3)[Gal(b1-4)]GlcNAc(b1-2)Man(a1-3)[Fuc(a1-3)[Gal(b1-4)]GlcNAc(b1-2)Man(a1-6)]Man(b1-4)GlcNAc(b1-4)[Fuc(a1-6)]GlcNAc
# Procedure, shortened: as §1
# Gal(a1-3)GalNAc = target: Gal(a1-3)GalNAc
# Procedure, shortened: as §1
# [8] = target: Gal(a1-3)[Gal(a1-4)]Gal(b1-4)GlcNAc
# Procedure, shortened: as §1
# Gal(a1-4)Gal(b1-4)Glc = target: Gal(a1-4)Gal(b1-4)Glc
# Procedure, shortened: as §1
# [9] = target: Gal(b1-3)GalNAc(b1-4)Gal(b1-4)Glc
# Procedure, shortened: as §1
# [10] = target: Gal(b1-3)GlcNAc(a1-3)Gal(b1-4)GlcNAc
# Procedure, shortened: as §1
# Gal(b1-4)Gal = target: Gal(b1-4)Gal
# Procedure, shortened: as §1
# [11] = target: Gal(b1-4)GalNAc(a1-3)[Fuc(a1-2)]Gal(b1-4)GlcNAc
# Procedure, shortened: as §1
# [12] = target: Gal(b1-4)GlcNAc(b1-3)Gal(b1-4)GlcNAc(b1-3)Gal(b1-4)GlcNAc(b1-2)Man(a1-3)[Gal(b1-4)GlcNAc(b1-3)Gal(b1-4)GlcNAc(b1-3)Gal(b1-4)GlcNAc(b1-2)Man(a1-6)]Man(b1-4)GlcNAc(b1-4)[Fuc(a1-6)]GlcNAc
# Procedure, shortened: as §1
# Gal(b1-6)Gal = target: Gal(b1-6)Gal
# Procedure, shortened: as §1
# Gal3S6S(b1-4)GlcNAc6S = target: Gal3S6S(b1-4)GlcNAc6S
# Procedure, shortened: as §1
# Gal6S(b1-4)Glc = target: Gal6S(b1-4)Glc
# Procedure, shortened: as §1
# [13] = target: GalNAc(b1-3)Gal(a1-4)Gal(b1-4)GlcNAc
# Procedure, shortened: as §1
# GalNAc(b1-4)GlcNAc = target: GalNAc(b1-4)GlcNAc
# Procedure, shortened: as §1
# GalNAc4S6S(b1-4)GlcNAc = target: GalNAc4S6S(b1-4)GlcNAc
# Procedure, shortened: as §1
# GalNAc6S(b1-4)GlcNAc = target: GalNAc6S(b1-4)GlcNAc
# Procedure, shortened: as §1
# GlcA(b1-3)Gal = target: GlcA(b1-3)Gal
# Procedure, shortened: as §1
# [14] = target: GlcNAc(a1-4)Gal(b1-3)GlcNAc
# Procedure, shortened: as §1
# [15] = target: GlcNAc(a1-4)Gal(b1-4)GlcNAc(b1-3)Gal(b1-4)Glc
# Procedure, shortened: as §1
# [16] = target: GlcNAc(b1-2)Gal(b1-3)GalNAc
# Procedure, shortened: as §1
# [17] = target: GlcNAc(b1-2)[GlcNAc(b1-4)]Man(a1-3)[GlcNAc(b1-4)][GlcNAc(b1-2)Man(a1-6)]Man(b1-4)GlcNAc(b1-4)GlcNAc
# Procedure, shortened: as §1
# [18] = target: GlcNAc(b1-3)Gal(b1-4)GlcNAc(b1-2)[GlcNAc(b1-3)Gal(b1-4)GlcNAc(b1-6)]Man(a1-6)[GlcNAc(b1-3)Gal(b1-4)GlcNAc(b1-2)Man(a1-3)]Man(b1-4)GlcNAc(b1-4)GlcNAc
# Procedure, shortened: as §1
# [19] = target: GlcNAc(b1-3)Gal(b1-4)GlcNAc(b1-3)Gal(b1-4)GlcNAc(b1-2)[GlcNAc(b1-3)Gal(b1-4)GlcNAc(b1-3)Gal(b1-4)GlcNAc(b1-6)]Man(a1-6)[GlcNAc(b1-3)Gal(b1-4)GlcNAc(b1-3)Gal(b1-4)GlcNAc(b1-2)Man(a1-3)]Man(b1-4)GlcNAc(b1-4)[Fuc(a1-6)]GlcNAc
# Procedure, shortened: as §1
# [20] = target: GlcNAc(b1-3)Gal(b1-4)GlcNAc(b1-3)Gal(b1-4)GlcNAc(b1-3)Gal(b1-4)GlcNAc(b1-3)Gal(b1-4)GlcNAc(b1-2)[GlcNAc(b1-3)Gal(b1-4)GlcNAc(b1-3)Gal(b1-4)GlcNAc(b1-3)Gal(b1-4)GlcNAc(b1-3)Gal(b1-4)GlcNAc(b1-6)]Man(a1-6)[GlcNAc(b1-3)Gal(b1-4)GlcNAc(b1-3)Gal(b1-4)GlcNAc(b1-3)Gal(b1-4)GlcNAc(b1-3)Gal(b1-4)GlcNAc(b1-2)Man(a1-3)]Man(b1-4)GlcNAc(b1-4)[Fuc(a1-6)]GlcNAc
# Procedure, shortened: as §1
binder,measurement,setting,value
B1,glycan array binding signal (z-score),[1],0.123
same,glycan array binding signal (z-score),[2],0.458
same,glycan array binding signal (z-score),[3],-0.37
same,glycan array binding signal (z-score),[4],-0.375
same,glycan array binding signal (z-score),[5],-0.276
same,glycan array binding signal (z-score),[6],6.64
same,glycan array binding signal (z-score),[7],0.044
same,glycan array binding signal (z-score),Gal(a1-3)GalNAc,1.94
same,glycan array binding signal (z-score),[8],8.82
same,glycan array binding signal (z-score),Gal(a1-4)Gal(b1-4)Glc,4.63
same,glycan array binding signal (z-score),[9],1.23
same,glycan array binding signal (z-score),[10],-0.028
same,glycan array binding signal (z-score),Gal(b1-4)Gal,0.335
same,glycan array binding signal (z-score),[11],-0.444
same,glycan array binding signal (z-score),[12],-0.845
same,glycan array binding signal (z-score),Gal(b1-6)Gal,-0.362
same,glycan array binding signal (z-score),Gal3S6S(b1-4)GlcNAc6S,1.61
same,glycan array binding signal (z-score),Gal6S(b1-4)Glc,-0.21
same,glycan array binding signal (z-score),[13],3.08
same,glycan array binding signal (z-score),GalNAc(b1-4)GlcNAc,8.25
same,glycan array binding signal (z-score),GalNAc4S6S(b1-4)GlcNAc,1.39
same,glycan array binding signal (z-score),GalNAc6S(b1-4)GlcNAc,-0.134
same,glycan array binding signal (z-score),GlcA(b1-3)Gal,-0.785
same,glycan array binding signal (z-score),[14],-0.54
same,glycan array binding signal (z-score),[15],-0.607
same,glycan array binding signal (z-score),[16],-0.394
same,glycan array binding signal (z-score),[17],-0.434
same,glycan array binding signal (z-score),[18],2.56
same,glycan array binding signal (z-score),[19],1.12
same,glycan array binding signal (z-score),[20],1.33
